About 2,300 (0.79%) of roughly 290,000 compounds were called active. For the sample, actives were picked, then their nearest neighbours and some compounds at random. Values without a mark were called inactive. Rule as the data show it: active = inhibition above about 22%; inactive = the rest.

This test in a line: IEC-6 cell viability reduction – luminescence, cytotoxicity control for KLF5 inhibitor project, primary screen (AID 1825).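 Also: 0% = plate median of test compound wells and 100% = cytotoxic reference compound wells.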 The settings on record: IEC-6 cytotoxicity, at 5 µM, hits give high values.
In the case of `CC(C)c1cc(C(=O)N/N=C/c2ccoc2)c(O)c(C(C)C)c1`, the inhibition is -1.3%.

On to `O=C(N/N=C\c1cc2c(cc1Cl)OCO2)c1ccc(Br)s1`, for which the inhibition is 0.3%.

With `CC(C)(C)Nc1nc(-c2ccccn2)nc2ccccc12`, the inhibition was 91.3% (active).

With `COc1ccc(N(C(=O)CNC(=O)c2ccco2)C(C(=O)NCC2CCCO2)c2ccccc2)cc1Cl` (stereo not given), the inhibition is 4.1%.

As to `CN(CCc1ccccn1)C1CCCN(S(=O)(=O)c2ccccc2Cl)C1` (stereo not given), the inhibition was 5.5%.

Consider `CCC1CCCCN1C(=O)CSc1nc2c(c(=O)n1C)SC(C)C2` (stereo not given), for which the inhibition is 0%.

Consider `COc1ccc(NC(=O)c2cccc(Cl)c2)c[n+]1[O-]`, for which the inhibition is 2.7%.

For `CCOC(=O)C1CCN(C(=O)/C=C/c2cc(OC)c(OC)c(OC)c2)CC1`, the inhibition is -2.6%.

Turning to `Cc1ccc(NC(=O)C(C)c2cccc(C(=O)c3ccccc3)c2)cc1` (stereo not given), the inhibition is 3.2%.

Consider `Cc1cc(C)c(S(=O)(=O)c2cc(F)ccc2C)c(=O)[nH]1`, for which the inhibition is -1.4%.

With `COc1ccc(-c2csc(NC3OC(=O)c4ccccc43)n2)cc1` (stereo not given), the inhibition was 18.7%.

For `Cc1cc(C(=O)NC2CCCc3c2cnn3-c2cccc(C)c2C)c(C)o1` (stereo not given), the inhibition is 4.8%.

As to `CC(=O)NC(Cc1c[nH]c2ccccc12)C(=O)NCCc1ccccc1` (stereo not given), the inhibition is -0.3%.

On to `Cc1cccc(NC(=O)c2ccc([N+](=O)[O-])o2)c1`, for which the inhibition is 66.2% (active).

With `COc1ccc(-n2nnnc2-c2nc3ccccc3s2)cc1`, the inhibition was -9%.

Turning to `CC1CC(C)CN(C(=O)CCNC(=O)Cn2cnc3ccccc3c2=O)C1` (stereo not given), the inhibition is 0.9%.

For `COc1ccccc1NC(=O)C1=C(C)NC(=O)NC1c1ccc(C)s1` (stereo not given), the inhibition was -4.5%.

Consider `Cc1nn(C(C)C(=O)NCCC2=CCCCC2)c(=O)c2nn(-c3ccccc3)c(C)c12` (stereo not given), for which the inhibition was -2.9%.

With `O=C(Nc1cccc2cccnc12)c1cccc(Cl)c1`, the inhibition was 7.6%.

With `O=C(Cc1ccc([N+](=O)[O-])cc1)Nc1ccc(C(=O)N2CCOCC2)cc1`, the inhibition was -2.8%.

Take `CCOc1ncccc1C(=O)NCCc1ccc(OC)cc1`: the inhibition was 22% (active).

`C[C@@H]1C[C@@H]2O[C@H]2/C=C\C=C\C(=O)Cc2c(Cl)c(O)cc(O)c2C(=O)O1`: the inhibition was 44.5% (active).

Regarding `CC(C)c1cc(C(=O)N/N=C/C(Br)=C/c2ccccc2)n[nH]1`, the inhibition was 37.9% (active).

For the molecule `COC(=O)Nc1nc2ccc(Sc3ccccc3)cc2[nH]1`, the inhibition is 81.4% (active).

Take `Cc1[nH]n(-c2ccccc2)c(=O)c1/C=N/NC(=O)c1ccoc1C`: the inhibition was 1.8%.

`COc1ccccc1/C=C1\SC(=O)N(CCC(=O)N(C)C2CCS(=O)(=O)C2)C1=O` (stereo not given): the inhibition was -0.8%.

Turning to `O=S(=O)(NCCc1ccc(Cl)cc1)c1cccs1`, the inhibition was 6.4%.

As for `COc1ccc(Oc2c(Cl)cnn(-c3ccccc3)c2=O)cc1`, the inhibition is 1.3%.

Take `CC(=O)NC1=NN(C(C)=O)C(C)(c2ccc(Cl)s2)S1` (stereo not given): the inhibition is 23.7% (active).

With `COc1ccc(S(=O)(=O)N2CCC(C(=O)NCc3ccco3)CC2)cc1C`, the inhibition was -0.7%.

In the case of `O=C(Nc1cccc(NC(=O)c2ccccc2[N+](=O)[O-])c1)c1ccccc1Cl`, the inhibition was 8%.

With `CCOC(=O)C1=C(N)N2C(=O)C(C)SC2=C(C(=O)OCC)C1c1cc(OC)c(OC)c(OC)c1` (stereo not given), the inhibition is 25.5% (active).

`COc1ccc(CS(=O)/C(Cl)=C(/Cl)C(=O)Nc2ccc(OC)nc2)cc1` (stereo not given): the inhibition is 102% (active).

With `Cc1cc(C(=O)OCC(=O)NCc2ccco2)c(C)n1-c1ccccc1`, the inhibition is 33.2% (active).

For `COCCOC(=O)c1[nH]c2c(c1C)C(=O)CC(c1ccc(OC)cc1)C2` (stereo not given), the inhibition is 2.6%.

Take `CN(Cc1ccccc1)S(=O)(=O)c1nnc(NC(=O)c2ccccc2F)s1`: the inhibition is 4.7%.

In the case of `CCOc1ccccc1N1CCN(C(=O)c2ccc3[nH]c(C)c(C)c3c2)CC1`, the inhibition was 36.2% (active).

With `Fc1ccc(-n2c(Cc3ccccc3)nnc2SCc2nc(-c3ccc(Cl)cc3)no2)cc1`, the inhibition was -0.4%.

Consider `Cc1ccc(-n2ncc3c2CCCC3NC(=O)c2cnccn2)cc1C` (stereo not given), for which the inhibition was 3.7%.

Regarding `Cc1ccc(-c2csc(NNC(=O)c3ccccc3)n2)cc1`, the inhibition is -1.4%.

Take `COc1ccc(CNC(=O)C(C)n2nc(C)c3c(C)n(-c4ccccc4)nc3c2=O)c(OC)c1` (stereo not given): the inhibition is 0.3%.

Take `CCSc1ncc(Cl)c(C(=O)Nc2cc(C)ccc2C)n1`: the inhibition was 5.4%.

Regarding `CCCCN(CCCC)CCCNC(=O)CN1C(=O)COc2ccc(S(=O)(=O)N3CCC(C)CC3)cc21`, the inhibition is 7.2%.

In the case of `O=S(=O)(Cc1nnnn1-c1ccccc1)c1ccccc1`, the inhibition was 1.5%.

For `CCCc1cc(=O)oc2c(C)c(OCC(=O)NCc3ccccn3)ccc12`, the inhibition was -5.9%.

For the molecule `Cc1ccc(C)c(Cn2cnc3c(oc4ccccc43)c2=O)c1`, the inhibition is 19.8%.

For the molecule `Cc1nc2ccccc2c(=O)n1Cc1ccc([N+](=O)[O-])cc1`, the inhibition is -1.7%.

In the case of `CC(=O)c1ccc(Oc2cc(C)nc(-n3nc(C)cc3C)n2)cc1`, the inhibition was 85.4% (active).

Turning to `Cc1cc(Nc2ccc(Cl)cc2)nc(N2CCOCC2)n1`, the inhibition is 11.5%.

Take `COc1ccc(C(=O)c2c(C)c(CCC#N)n3ccccc23)c(OC)c1`: the inhibition was -1.3%.

Consider `CCOc1ccccc1NC(=S)NC(=O)CCc1ccccc1`, for which the inhibition is -2.9%.

As to `COc1cccc2cc(-c3cc(=O)oc4cc(C)c(O)cc34)oc12`, the inhibition was -3.7%.

`CCOc1ccccc1CNS(=O)(=O)c1cc(-c2cc(C)no2)ccc1C`: the inhibition is 2.7%.

On to `CCOc1cc(/C=C/c2nc3ccccc3c(=O)[nH]2)cc(Br)c1OC`, for which the inhibition is 48.7% (active).

`O=C(c1ccc(S(=O)(=O)N2CCCC2)cc1)N1CCN(c2ccccc2F)CC1`: the inhibition was 2.3%.

Turning to `CCOc1ccc2nc(Nc3nc4ccc(NC(C)=O)cc4s3)sc2c1`, the inhibition was -2.2%.

With `CSc1nnc(NC(=O)c2nc(S(=O)(=O)Cc3ccc(C)cc3)ncc2Cl)s1`, the inhibition was 55% (active).

On to `COc1ccc(-c2ccc(CCC(=O)O)n2NC(=O)c2ccc(C(C)(C)C)cc2)cc1`, for which the inhibition is -6.8%.

On to `Fc1cccc(CSc2nnc3ccc(-c4ccncc4)nn23)c1`, for which the inhibition was -4%.

For the molecule `CN(C)c1ccc(/C=N\S(=O)(=O)c2ccccc2)cc1`, the inhibition is -2.3%.

As for `O=S(=O)(NC1CCCC1)c1ccc(-n2cnnn2)cc1`, the inhibition was -0.4%.

As to `COc1ccc(C(=O)NCC(=O)N/N=C/c2cccnc2)cc1`, the inhibition was 3.2%.

As to `Cc1ccc(CS(=O)(=O)c2ncc(Cl)c(C(=O)Nc3nnc(C)s3)n2)cc1`, the inhibition was 83.7% (active).

As to `CC(C)=CCN1CCN(Cc2cc3ccccc3[nH]2)CC1CCO` (stereo not given), the inhibition was 1.5%.

For `CSc1nc(N(C)NC(=O)c2cccc(C)c2)c2ccccc2n1`, the inhibition was 94.6% (active).

As to `Cn1cccc1/C=N/NC(=O)c1ccc(OC(F)(F)C(F)F)cc1`, the inhibition is 2.6%.

For the molecule `CNC(=O)C1CCN(S(=O)(=O)c2c(C)noc2/C=C/c2cccc(C)c2)CC1`, the inhibition was -7.8%.

As for `CCC(CC)C(=O)Nc1c2c(nn1-c1ccc(C)cc1)CS(=O)(=O)C2`, the inhibition was -3%.

As to `COc1ccccc1/C=N\Nc1cc(C)nc(-n2nc(C)cc2C)n1`, the inhibition was -10.1%.

Consider `Cc1ccc(Cl)cc1NC(=O)C1CCCN(c2cnccn2)C1` (stereo not given), for which the inhibition is -2.8%.

On to `O=C(NCCCN1CCOCC1)c1cc(-c2cccc(O)c2)on1`, for which the inhibition was -0.6%.

For the molecule `CN(C)CCNC(=O)c1[nH]nc2c1CCc1ccccc1-2`, the inhibition was -3.9%.

On to `COc1ccc(Nc2nnc(C)c3ccccc23)cc1`, for which the inhibition was -4%.

Consider `Cc1cc(-c2ccc(C)c(S(=O)(=O)NCCCN(Cc3ccccc3)C(C)C)c2)on1`, for which the inhibition was 6.1%.

In the case of `COc1ccccc1Nc1ncnc2c1oc1ccccc12`, the inhibition was -0.2%.

On to `CC(C)(C)c1cc[n+](-c2[nH]c(=O)sc2/C=N/N=C(\[O-])c2ccccc2)cc1`, for which the inhibition is 4.2%.

As for `CC(C)CC(=O)N1CCN(Cc2ccccc2Br)CC1`, the inhibition is 1.6%.

As to `O=C(C1CCCO1)N1CCC(c2nc3ccccc3[nH]2)CC1` (stereo not given), the inhibition was -5.3%.

`O=C(NCCc1nnc2ccc(SCC(=O)N3CCOCC3)nn12)c1ccccc1`: the inhibition is -3.4%.

In the case of `O=c1oc2ccccc2cc1-c1cn(-c2ccccc2)c(=S)[nH]1`, the inhibition is 30.6% (active).

Regarding `CCCC(=O)Nc1nc2ccc(NC(=O)c3c(F)c(F)c(OC)c(F)c3F)cc2s1`, the inhibition was 76.8% (active).

On to `Cc1ccc(SCCC(=O)OCC(=O)Nc2ncc(Cl)cc2Cl)cc1`, for which the inhibition was -3.3%.

As for `O=C(O)c1cc([N+](=O)[O-])c(Nc2cccc3ccccc23)c([N+](=O)[O-])c1`, the inhibition is 4.7%.

Take `CC(=O)NCCc1ccc(S(=O)(=O)Nc2ccc(C)c(S(=O)(=O)N3CCOCC3)c2)cc1`: the inhibition was 2.5%.

As to `O=C(c1ccccc1F)N(Cc1ccccc1)Cc1ccccc1`, the inhibition was -1.4%.

Turning to `COCCN1C(=O)C(=O)/C(=C(/O)c2ccc(S(=O)(=O)N3CCOCC3)cc2)C1c1ccc(O)c(OC)c1` (stereo not given), the inhibition is -5.5%.

On to `Cn1c(=O)cc(OCC(=O)N2CCN(c3ccccc3F)CC2)c2ccccc21`, for which the inhibition was -5.1%.

In the case of `CSc1nnc2ccc(-c3ccc(C)cc3)nn12`, the inhibition is 23.2% (active).

Consider `COCCn1c(SCC(=O)Nc2nc(C)cs2)nnc1C(C)C`, for which the inhibition was 1.6%.

Turning to `CC(NC(=O)COc1cccnc1[N+](=O)[O-])c1ccc(Cl)cc1Cl` (stereo not given), the inhibition was -1.6%.

With `O=C(Cc1cccs1)Nc1ccc([N+](=O)[O-])cc1`, the inhibition was -0.5%.

As for `CCOn1c(SC(C)C)nc2ccccc2c1=O`, the inhibition was -3.8%.

Regarding `Cc1cnc(C(=O)Oc2cccc(Cl)c2Cl)cn1`, the inhibition is 5.1%.

For `O=C(Nc1nc2ccc([N+](=O)[O-])cc2s1)c1ccc(S(=O)(=O)N2CCCc3ccccc32)cc1`, the inhibition was 2.9%.

For `O=C(CCN1C(=O)C2C3C=CC(C3)C2C1=O)Nc1ccccc1F` (stereo not given), the inhibition was -2.4%.
